Assay [1] can be described thus: qHTS assay to identify small molecule agonists of the vitamin D receptor (VDR) signaling pathway - cell viability counter screen (AID 743224). Also: series mostly up to about 63 µM; nearly all actives have a fitted effect of over 50% in size. In outline:
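Viability is measured in the same wells as the VDR-bla reporter assay: after 16 h compound treatment and 2 h substrate loading, CellTiter-Glo is added and luminescence read 30 min later.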

The nature of assay [2]: qHTS assay to identify small molecule agonists of the NFkB signaling pathway (AID 1159509; active = well fitted curve in the direction sought with a large enough effect in the signal ratio in the repeat runs, not every such curve was filed as active; the % refers to the signal ratio; also: series mostly up to about 61 µM). In short, it runs like this: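 NFkB-bla ME-180 cells carry a beta-lactamase reporter under an NF-kB response element. They were plated overnight, then exposed to compounds for 5 h at 37 C. Read-out is LiveBLAzer FRET after 1.5 hr at room temperature (405 nm excitation; 460/530 nm emission).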

The nature of assay [3]: qHTS assay to identify small molecule agonists of the NFkB signaling pathway - cell viability counter screen (AID 1159515; calls by dose curve; also: series mostly up to about 61 µM; nearly all actives have a fitted effect of over 55% in size). In short, it runs like this:
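Multiplexed viability readout: after the 5 hr compound exposure and 1.5 hr FRET substrate step, CellTiter-Glo reagent went into the same NFkB-bla ME-180 wells; ATP luminescence was measured after 30 min at room temperature.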

A short description of assay [4]: qHTS assay to identify small molecule agonists of the endoplasmic reticulum stress response signaling pathway (AID 1159516; active = well fitted activation curve with a large enough effect in the signal ratio in the repeat runs, not every such curve was filed as active; the % refers to the signal ratio). In short, it runs like this: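 Tox21 10K library screened in quantitative HTS format on ESRE-bla HeLa cells, a beta-lactamase reporter under ER stress response element control; 5 hr treatment, FRET read.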
Assay [5] in a line: qHTS assay to identify small molecule agonists of the endoplasmic reticulum stress response signaling pathway - cell viability counter screen (AID 1159517; calls by dose curve; also: series mostly up to about 61 µM; nearly all actives have a fitted effect of over 50% in size). In short, it runs like this:
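CellTiter-Glo was added to wells already read for beta-lactamase FRET, and luminescence was recorded 30 min later. Cells: ESRE-bla HeLa, 1,500 per well, compound exposure 5 hr at 37 C.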

A short description of assay [6]: qHTS assay to identify small molecule antagonists of the retinoid-related orphan receptor gamma (ROR-gamma) signaling pathway - cell viability counter screen (AID 1159520). Also: nearly all actives have a fitted effect of over 50% in size. In short, it runs like this:
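Tet-on ROR gamma CHO cells (1,000/well) were plated 4 hr, given compounds in DMSO for 2 hr at 37 C, then induced with 1 uM final doxycycline for 16 hr. Viability was read as ATP by CellTiter-Glo luminescence after 30 min.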

In assay [7] the target is Nuclear receptor ROR-gamma (Homo sapiens) (UniProt P51449). Nature of the assay: qHTS assay to identify small molecule antagonists of the retinoid-related orphan receptor gamma (ROR-gamma) signaling pathway (AID 1159521;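 also: CHO cells with doxycycline inducible ROR-gamma driving an RORE luciferase reporter; top concentration of the series differs between compounds; nearly all actives have a fitted effect of over 50% in size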). In outline:
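Cells were plated, rested 4 h at 37 C, exposed to compounds for 2 h, then given 1 uM final doxycycline hyclate to induce RORγ expression. After 16 h, ONE-Glo luminescence from the ROR response element reporter was measured.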

A short description of assay [8]: qHTS assay to identify small molecule agonists of the AP-1 signaling pathway - cell viability counter screen (AID 1159525; calls by dose curve; also: nearly all actives have a fitted effect of over 55% in size). In short, it runs like this:
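ME-180 AP-1-bla, 2500 cells/well, Opti-MEM + 0.5% dialyzed FBS; overnight 37 °C; cpd 15-pt titration, 5 h 37 °C; CellTiter-Glo 30 min RT; luminescence read; normalised to TOAB and DMSO controls.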

Assay [9] can be described thus: qHTS assay to identify small molecule agonists of the AP-1 signaling pathway (AID 1159526; calls by dose curve).
For assay [10], the target named is Retinoic acid receptor RXR-alpha (Homo sapiens) (UniProt P19793). Nature of the assay: qHTS assay to identify small molecule agonists of the RXR signaling pathway (AID 1159527; calls by dose curve; also: nearly all actives have a fitted effect of over 35% in size; also: potency is read from the fitted curve at half-maximal effect). In short, it runs like this:
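Cells plated at 2,000/well, rested 5 hr at 37 C, pin-dosed with DMSO compound solutions, incubated 16 hr, then loaded with B/G FRET substrate for 2 hr at RT before dual-emission fluorescence reading.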

Assay [11] is described as follows: qHTS assay to identify small molecule agonists of the RXR signaling pathway - cell viability counter screen (AID 1159529). In outline: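 Steps: seed RXR-alpha-UAS-bla HEK 293T cells in assay medium containing 2% charcoal-stripped FBS; incubate 5 hr; add compounds in DMSO; incubate 16 hr at 37 C; after the bla read, add CellTiter-Glo and read luminescence at 30 min.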

Assay [12] can be described thus: qHTS assay to identify small molecule antagonists of the retinoid acid receptor (RAR) signaling pathway - cell viability counter screen (AID 1159551). Also: nearly all actives have a fitted effect of over 35% in size. In outline: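 Cytotoxicity counter screen in C3RL4 cells: 6 h compound exposure with 1 uM retinol (final), viability from cellular ATP by luminescence.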
A short description of assay [13]: qHTS assay to identify small molecule antagonists of the retinoic acid receptor (RAR) signaling pathway (AID 1159552; also: nearly all actives have a fitted effect of over 50% in size). In outline:
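Retinol at 1 uM final stimulated RARE-luciferase expression in C3RL4 cells exposed to test compounds for 6 hr at 37 C. Reduced luminescence, read 30 min after detection reagent, indicated pathway antagonism.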

Assay [14] in a line: qHTS assay to identify small molecule agonists of the retinoic acid receptor (RAR) signaling pathway (AID 1159553). In short, it runs like this:
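Agonist activity was scored in C3RL4 cells bearing a retinoic acid response element luciferase construct. Cells were treated with compounds for 6 hr at 37 C, and luciferase signal was measured as luminescence.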

Assay [15] in a line: qHTS assay to identify small molecule antagonists of the estrogen related receptor (ERR) signaling pathway from Tox21 library - cell viability counter screen (AID 1224834). Also: nearly all actives have a fitted effect of over 30% in size. In short, it runs like this:
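Cytotoxicity of test substances is gauged in the same ERR cells used for the antagonist screen, after 17.5 h of compound treatment at 37 C, by CellTiter-Fluor fluorescence measured after 30 min.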

For assay [16], the target named is Luciferin 4-monooxygenase (Photinus pyralis) (UniProt P08659). Nature of the assay: qHTS assay to identify small molecule inhibitors of firefly luciferase (AID 1224835). Also: series mostly up to about 120 µM; nearly all actives have a fitted effect of over 25% in size. In short, it runs like this: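 Quantitative HTS format; KM concentrations of both substrates. Purified P. pyralis FLuc activity quantified from luminescence images.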
Assay [17] can be described thus: qHTS assay to identify small molecule agonists of the constitutive androstane receptor (CAR) signaling pathway - cell viability counter screen (AID 1224836). Also: series mostly up to about 92 µM; nearly all actives have a fitted effect of over 45% in size. In outline:
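Cells were seeded and incubated 4 hrs. Compounds were added across 15 concentrations together with PK11195 at 0.75 uM final. Plates were incubated 23 hrs at 37 C. CellTiter-Fluor was added and fluorescence measured.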

Assay [18] is described as follows: qHTS assay to identify small molecule antagonists of the constitutive androstane receptor (CAR) signaling pathway - cell viability counter screen (AID 1224837). Also: series mostly up to about 92 µM; nearly all actives have a fitted effect of over 45% in size. In outline: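 Multiplexed cytotoxicity read-out for the CAR antagonist screen: double-stable HepG2-CYP2B6-hCAR cells co-treated with 50 nM CITCO (final) and compound over 15 concentrations, incubated 23 hr, then assessed by CellTiter-Fluor fluorescence.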

Assay [19] concerns the target Nuclear receptor subfamily 1 group I member 3 (Homo sapiens) (UniProt Q14994). Nature of the assay: qHTS assay to identify small molecule antagonists of the constitutive androstane receptor (CAR) signaling pathway (AID 1224838). Also: nearly all actives have a fitted effect of over 40% in size. In short, it runs like this:
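Compounds were titrated across 15 concentrations onto HepG2 cells double-stably expressing hCAR and a CYP2B6-2.2kb reporter, together with 50 nM CITCO (final). After 24 h at 37 C, luciferase activity was measured by luminescence.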

Assay [20] can be described thus: qHTS assay to identify small molecule antagonists of the vitamin D receptor (VDR) signaling pathway - cell viability counter screen (AID 743225). Also: nearly all actives have a fitted effect of over 50% in size. In outline:
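HEK293T VDR-bla; cpd + 1a,25-(OH)2D3 3 nM final, 16 h 37C/5% CO2; B/G FRET substrate 2 h RT; then CellTiter-Glo 30 min RT, luminescence.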

Molecules are shown by their SMILES. Results filed as inconclusive are left out. A number with no mark means an inactive call. Calls of active or inactive are those of the source. Unless noted, calls follow the shape of the dose curve; as a rule, active = well fitted curve in the direction sought with a large enough effect in the repeat runs; inconclusive = weak or mixed curves; inactive = no such curve, though single readings can be large; an effect the other way counts as inactive or inconclusive.

Sequence of Retinoic acid receptor RXR-alpha (Homo sapiens) (P19793 whole entry, looked up): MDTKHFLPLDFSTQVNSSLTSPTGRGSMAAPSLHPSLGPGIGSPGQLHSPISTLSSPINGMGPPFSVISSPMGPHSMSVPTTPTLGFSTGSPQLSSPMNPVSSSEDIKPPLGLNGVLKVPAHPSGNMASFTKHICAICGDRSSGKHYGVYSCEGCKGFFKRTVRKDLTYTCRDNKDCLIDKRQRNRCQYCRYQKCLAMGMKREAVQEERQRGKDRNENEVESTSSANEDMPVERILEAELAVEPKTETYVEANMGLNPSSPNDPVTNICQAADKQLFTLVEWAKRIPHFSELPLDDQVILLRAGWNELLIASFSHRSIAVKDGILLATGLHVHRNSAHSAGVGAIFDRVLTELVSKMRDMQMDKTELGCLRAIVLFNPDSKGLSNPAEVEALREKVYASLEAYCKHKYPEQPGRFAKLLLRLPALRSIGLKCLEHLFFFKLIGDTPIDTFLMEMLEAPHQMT
Sequence of Luciferin 4-monooxygenase (Photinus pyralis) (P08659 whole entry, looked up): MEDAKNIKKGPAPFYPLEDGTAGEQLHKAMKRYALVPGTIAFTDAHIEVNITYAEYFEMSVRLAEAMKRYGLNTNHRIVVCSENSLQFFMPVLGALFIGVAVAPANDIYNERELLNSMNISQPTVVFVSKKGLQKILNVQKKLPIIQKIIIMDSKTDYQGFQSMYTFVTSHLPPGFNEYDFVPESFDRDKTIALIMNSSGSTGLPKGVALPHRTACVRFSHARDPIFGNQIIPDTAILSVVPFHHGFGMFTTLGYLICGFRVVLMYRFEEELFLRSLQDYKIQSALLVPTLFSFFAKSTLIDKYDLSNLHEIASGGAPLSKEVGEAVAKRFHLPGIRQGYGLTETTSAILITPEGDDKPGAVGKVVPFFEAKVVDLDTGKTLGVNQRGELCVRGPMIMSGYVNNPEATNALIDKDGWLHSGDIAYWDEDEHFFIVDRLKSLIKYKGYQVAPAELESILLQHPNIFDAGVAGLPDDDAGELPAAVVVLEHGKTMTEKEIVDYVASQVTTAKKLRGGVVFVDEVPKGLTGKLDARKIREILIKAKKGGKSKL
Sequence of Nuclear receptor subfamily 1 group I member 3 (Homo sapiens) (Q14994 whole entry, looked up): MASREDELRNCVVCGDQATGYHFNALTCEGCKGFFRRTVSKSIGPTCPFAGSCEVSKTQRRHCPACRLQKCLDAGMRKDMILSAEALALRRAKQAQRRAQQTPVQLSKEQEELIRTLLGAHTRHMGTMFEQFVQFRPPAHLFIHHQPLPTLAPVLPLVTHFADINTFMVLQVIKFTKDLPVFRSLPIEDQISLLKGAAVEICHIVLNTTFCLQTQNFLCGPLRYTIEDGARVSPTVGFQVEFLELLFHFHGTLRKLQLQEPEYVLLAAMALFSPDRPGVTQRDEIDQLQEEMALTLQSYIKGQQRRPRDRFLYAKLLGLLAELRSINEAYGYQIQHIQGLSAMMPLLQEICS

As to `CCCCOC(=O)C(C)O` (stereo not drawn), the result in assay [1], in assay [2], in assay [3], in assay [4], in assay [5] and in assay [6] was inactive. For the same compound, the compound was called inactive in assay [7], in assay [8], in [9], in assay [11], in assay [12] and in assay [13]. Further, the call in assay [15], in assay [17] and in assay [18] was inactive. Moreover, the Potency entry in assay [10], in assay [14], in [16] and in [19] was “inactive” each time.
Take `CC(C)c1ccc(C=O)cc1`: the outcome in assay [1], in assay [20], in assay [2], in assay [3], in assay [4] and in assay [5] was inactive. For the same compound, the compound was called inactive in [6], in assay [7], in assay [8], in assay [9], in assay [11] and in assay [12]. Further, the compound was classed as inactive in assay [13], in assay [15], in assay [17] and in assay [18]. Besides, the Potency in assay [10] is 43.6 µM (active). Also, the Potency entry in assay [14], in [16] and in [19] was “inactive” throughout.
Turning to `CN(C)C(C)(C)CO`, the outcome in [1], in assay [20], in [2], in assay [3], in assay [4] and in [5] was inactive. Besides, the outcome in assay [6], in assay [7], in [8], in assay [9], in assay [11] and in [12] was inactive. Moreover, the outcome in assay [13], in [17] and in assay [18] was inactive. The Potency result in assay [10], in assay [14], in assay [16] and in [19] was “inactive” in each case.
In the case of `O=C(O)CONC(=O)c1ccccc1`, the compound was classed as inactive in assay [1], in assay [20], in assay [2], in assay [3], in [4] and in [5]. For the same compound, the compound was classed as inactive in assay [6], in [7], in assay [8], in assay [9], in assay [11] and in assay [12]. Besides, the outcome in [13], in [15], in assay [17] and in assay [18] was inactive. In addition, the Potency entry in assay [10], in assay [14], in assay [16] and in [19] was “inactive” each time.
On to `COC(=O)c1cc(Cl)cc(Cl)c1`, for which the call in assay [1], in assay [20], in [2], in assay [3], in assay [4] and in [5] was inactive. The compound was classed as inactive in assay [6], in [7], in [8], in [9], in [11] and in assay [12]. Moreover, the compound was classed as inactive in assay [13], in assay [15], in [17] and in assay [18]. Moreover, the Potency result in assay [10], in assay [14], in assay [16] and in assay [19] was “inactive” each time.
With `CCCCCCCCCCOC(C)=O`, the outcome in assay [1], in assay [20], in assay [2], in assay [3], in [4] and in assay [5] was inactive. Moreover, the call in assay [6], in assay [7], in [8], in assay [9], in assay [11] and in assay [12] was inactive. In addition, the result in [13], in [15], in [17] and in assay [18] was inactive. The Potency entry in assay [10], in [14], in [16] and in [19] was “inactive” in each case.
On to `CCc1occc(=O)c1O`, for which the outcome in [1], in [20], in assay [2], in assay [3], in assay [4] and in assay [5] was inactive. The compound was classed as inactive in assay [6], in assay [7], in assay [8], in [9], in [11] and in assay [12]. The compound was classed as inactive in assay [13], in assay [15], in assay [17] and in assay [18]. Further, the Potency entry in [10], in [14], in assay [16] and in [19] was “inactive” in each case.

Values taken from PubChem BioAssay (Tox21).
